# Source: PubChem BioAssay (NCI)
# The panel holds about 83,000 compounds, 20% with a hit somewhere; the sample as a whole holds those more often.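 In brief: 96-well plates, 48 h treatment, single concentration, percent growth endpoint.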 Unmarked numbers belong to inactive results. Calls of active or inactive are those of the source. The calls were made as follows: active = growth percent below 10; inactive = the rest.
# System: OVCAR-8 ovarian
# Assay: NCI-60 one-dose screen, 48 h (100 = growth as untreated, 0 = no growth, -100 = all killed)
# Conditions: 10 µM unless noted
row,SMILES,growth
1,Clc1ccc(-c2csc(N/N=C/c3nc4ccccc4n3C3CC3)n2)cc1,99%
2,O=C(NCCCNc1cc(-c2cn(-c3ccccc3)nc2-c2cccc(O)c2)ccn1)Nc1cc(C(F)(F)F)cc(C(F)(F)F)c1,75.7%
3,COc1ccc(-c2ccc3c4c(cccc24)C(=O)N(N2C(=O)c4cccc5cccc(c45)C2=O)C3=O)cc1,100%
4,Cc1cc(C(=O)Nc2ccc(SC#N)cc2)c(C)o1,98.3%
5,Oc1ccc(CSc2nnc(-c3cnccn3)o2)c2cccnc12,15.1%
6,O=C(O)c1ccc(-n2cc(CNc3ccc(Cl)cc3)c(-c3ccc(F)cc3)n2)cc1,92.4%
7,Cc1cn(-c2cc(NC(=O)c3cncc(C#Cc4cnc5ccc(OCCCS(C)(=O)=O)nn45)c3)cc(C(F)(F)F)c2)cn1,15.4%
8,N/C(=N\OC(=O)CSc1nc2ccccc2s1)c1ccc2ccccc2c1,98.8%
9,Nc1nc(-c2cccc([N+](=O)[O-])c2)c(N=Nc2cccc(Cl)c2)s1,41.4%
10,CC[C@@](C)(NC(=O)C(C)(C)NC(=O)[C@@H](NC(=O)[C@@H]1CCCN1C(=O)C(C)(C)NC(=O)[C@H](CC(C)C)NC(=O)CNC(=O)C(C)(C)NC(=O)[C@@H](NC(=O)C(C)(C)NC(=O)[C@H](CCC(N)=O)NC(=O)[C@H](C)NC(=O)C(C)(C)NC(=O)[C@H](C)NC(=O)C(C)(C)NC(=O)[C@@H]1CCCN1C(=O)C(C)(C)NC(C)=O)C(C)C)C(C)C)C(=O)N[C@@H](CCC(N)=O)C(=O)N[C@@H](CCC(N)=O)C(=O)N[C@H](CO)Cc1ccccc1,94.5% [4.25 µM]
11,COc1ccc(-c2nn(-c3ccccc3)cc2/C=C/C(=O)c2ccc(NC(=O)CCCCCCC(=O)NO)cc2)cc1,99.7%
12,Nc1ccc(-c2nnc(SCc3ccc(O)c4ncccc34)o2)cc1,8.94% (active)
13,O=C1Nc2ccc(Cl)cc2/C1=C/c1ccc(OCc2ccc(Br)cc2F)cc1,99.8%
14,C=C1C(=O)O[C@@H]2/C=C(/C)C3=CC(=O)[C@@](C)(C[C@H](OC(=O)/C(C)=C\C)[C@@H]12)O3,8.15% (active)
15,O=C(CCCCCCN1CC(=O)N2[C@@H](c3cccc(Cl)c3)c3[nH]c4ccccc4c3C[C@H]2C1=O)NO,34.8%
16,CS(=O)(=O)c1ccc(-c2nn(-c3ccccc3)cc2/C=N/NC(=O)c2ccncc2)cc1,101%
17,CC(C)=CCc1c2c(c(O)c3c1O[C@]14C(=C[C@@H]5C[C@H]1C(C)(C)O[C@@]4(C/C=C(/C)C(=O)O)C5=O)C3=O)CC(O)C(C)(C)O2 (some centres undefined),-25.1% (active)
18,C=C(C)C(=O)O[C@H]1C[C@@]2(C)OC(=CC2=O)/C(CO)=C\[C@H]2OC(=O)C(=C)[C@H]12,8.5% (active)
19,COc1ccc(-c2nnc(SCc3ccc(O)c4ncccc34)o2)cc1,35.1%
20,Nc1ccc(-c2nnc(SCc3ccc(O)c4ncccc34)n2-c2ccccc2)cc1,12.5%
21,CC(C)N=C(N/C(N)=N/c1nc2ccccc2s1)NC(C)C,67.2%
22,CN1CCN(Cc2ccc(NC(=O)c3cncc(C#Cc4cnc5ccc(NC6CCOCC6)nn45)c3)cc2C(F)(F)F)CC1,-52.4% (active)
23,COc1cc(/C=C/C(=O)c2ccc(NC(=O)CSc3nnc(-c4ccc5nc(-c6ccccc6)[nH]c5c4)o3)cc2)cc(OC)c1OC,97.1%
24,CC(=O)c1ccc(NC(=O)COc2ccc(C3SCC(=O)N3c3ccc(Br)cc3)cc2)cc1 (centres undefined),97.5%
25,COc1ccc(Cn2cc3c(c2-c2ccccc2)CCCc2cnoc2-3)cc1,78.8%
26,O=C(CSc1ccc(-c2nc3ccccc3[nH]2)cn1)N1CCN(c2ccccc2F)CC1,37.4%

# System: OVCAR-5 ovarian
# Assay: as above
# Conditions: 10 µM unless noted
row,SMILES,growth
1,Cc1ccc(NC(=O)c2ccc(CN3CCN(C)CC3)c(C(F)(F)F)c2)cc1Oc1ccc(-c2[nH]nc3ncnc(N)c23)cc1,95.3%
2,COc1ccc([C@H]2c3[nH]c4ccccc4c3C[C@@H]3C(=O)N(C4CCN(Cc5ccccc5)CC4)CC(=O)N23)c(OC)c1,90%
3,IP(CCCSc1n(Cc2ccc3ccccc3c2)c(-c2ccccc2)c(-c2ccccc2)[n+]1Cc1ccc2ccccc2c1)(c1ccccc1)(c1ccccc1)c1ccccc1,58.5%
4,O=C1NC(=O)c2c1c1c3ccccc3ccc1c1[nH]c3ccccc3c21,49.6%
5,COc1cc(/C=N/n2cnc3oc(-c4ccccc4)cc3c2=N)cc(CN2CCN(C)CC2)c1O,105%
6,COC1=C(c2ccccc2)C(=O)C(OC)=C(c2ccccc2)C1=O,119%
7,Cc1ccc(-c2csc(N/N=C/c3nc4ccccc4n3C3CC3)n2)cc1,105%
8,CC(C)=CCc1c(O)c(CC=C(C)C)c2c(c1O)C(=O)C1=C[C@@H]3C[C@H]4C(C)(C)O[C@@](C/C=C(\C)C(=O)O)(C3=O)[C@@]14O2,8.41% (active)
9,CN1CCN(c2nc(-c3csc(-c4ccncc4)n3)cc3ccccc23)CC1,76.1%
10,CN1C(=O)N(C)C2C1NN=c1s/c(=C\c3ccccn3)c(=O)n12 (centres undefined),109%
11,CC(C)SC1=NC(=C(C(=N1)NC2=ClC=CC=C2)C#N)C3=CC=CC=C3,80.3%
12,CC(=O)NC(C)(C)C(=O)N[C@@H](C)C(=O)NC(C)(C)C(=O)N[C@@H](C)C(=O)NC(C)(C)C(=O)N[C@@H](C)C(=O)N[C@@H](CCC(N)=O)C(=O)NC(C)(C)C(=O)N[C@H](C(=O)NC(C)(C)C(=O)NCC(=O)N[C@@H](CC(C)C)C(=O)NC(C)(C)C(=O)N1CCC[C@H]1C(=O)N[C@H](C(=O)NC(C)(C)C(=O)NC(C)(C)C(=O)N[C@@H](CCC(N)=O)C(=O)N[C@@H](CCC(N)=O)C(=O)N[C@H](CO)CC1CCCCC1)C(C)C)C(C)C,55.1% [5 µM]
13,Clc1ccc(-c2csc(N/N=C/c3nc4ccccc4n3C3CC3)n2)cc1,99.7%
14,O=C(NCCCNc1cc(-c2cn(-c3ccccc3)nc2-c2cccc(O)c2)ccn1)Nc1cc(C(F)(F)F)cc(C(F)(F)F)c1,88.8%
15,COc1ccc(-c2ccc3c4c(cccc24)C(=O)N(N2C(=O)c4cccc5cccc(c45)C2=O)C3=O)cc1,101%
16,Cc1cc(C(=O)Nc2ccc(SC#N)cc2)c(C)o1,115%
17,Oc1ccc(CSc2nnc(-c3cnccn3)o2)c2cccnc12,36.9%
18,O=C(O)c1ccc(-n2cc(CNc3ccc(Cl)cc3)c(-c3ccc(F)cc3)n2)cc1,106%
19,Cc1cn(-c2cc(NC(=O)c3cncc(C#Cc4cnc5ccc(OCCCS(C)(=O)=O)nn45)c3)cc(C(F)(F)F)c2)cn1,22.6%

row,SMILES,growth
1,N/C(=N\OC(=O)CSc1nc2ccccc2s1)c1ccc2ccccc2c1,98.9%
2,Nc1nc(-c2cccc([N+](=O)[O-])c2)c(N=Nc2cccc(Cl)c2)s1,64.3%
3,CC[C@@](C)(NC(=O)C(C)(C)NC(=O)[C@@H](NC(=O)[C@@H]1CCCN1C(=O)C(C)(C)NC(=O)[C@H](CC(C)C)NC(=O)CNC(=O)C(C)(C)NC(=O)[C@@H](NC(=O)C(C)(C)NC(=O)[C@H](CCC(N)=O)NC(=O)[C@H](C)NC(=O)C(C)(C)NC(=O)[C@H](C)NC(=O)C(C)(C)NC(=O)[C@@H]1CCCN1C(=O)C(C)(C)NC(C)=O)C(C)C)C(C)C)C(=O)N[C@@H](CCC(N)=O)C(=O)N[C@@H](CCC(N)=O)C(=O)N[C@H](CO)Cc1ccccc1,44.9% [4.25 µM]
4,COc1ccc(-c2nn(-c3ccccc3)cc2/C=C/C(=O)c2ccc(NC(=O)CCCCCCC(=O)NO)cc2)cc1,108%
5,Nc1ccc(-c2nnc(SCc3ccc(O)c4ncccc34)o2)cc1,25%
6,O=C1Nc2ccc(Cl)cc2/C1=C/c1ccc(OCc2ccc(Br)cc2F)cc1,101%
7,C=C1C(=O)O[C@@H]2/C=C(/C)C3=CC(=O)[C@@](C)(C[C@H](OC(=O)/C(C)=C\C)[C@@H]12)O3,4.42% (active)
8,O=C(CCCCCCN1CC(=O)N2[C@@H](c3cccc(Cl)c3)c3[nH]c4ccccc4c3C[C@H]2C1=O)NO,54.3%
9,CS(=O)(=O)c1ccc(-c2nn(-c3ccccc3)cc2/C=N/NC(=O)c2ccncc2)cc1,107%
10,CC(C)=CCc1c2c(c(O)c3c1O[C@]14C(=C[C@@H]5C[C@H]1C(C)(C)O[C@@]4(C/C=C(/C)C(=O)O)C5=O)C3=O)CC(O)C(C)(C)O2 (some centres undefined),-10.7% (active)
11,C=C(C)C(=O)O[C@H]1C[C@@]2(C)OC(=CC2=O)/C(CO)=C\[C@H]2OC(=O)C(=C)[C@H]12,-56.5% (active)
12,COc1ccc(-c2nnc(SCc3ccc(O)c4ncccc34)o2)cc1,88.4%
13,Nc1ccc(-c2nnc(SCc3ccc(O)c4ncccc34)n2-c2ccccc2)cc1,34.4%
14,CC(C)N=C(N/C(N)=N/c1nc2ccccc2s1)NC(C)C,60.8%
15,CN1CCN(Cc2ccc(NC(=O)c3cncc(C#Cc4cnc5ccc(NC6CCOCC6)nn45)c3)cc2C(F)(F)F)CC1,0.169% (active)
16,COc1cc(/C=C/C(=O)c2ccc(NC(=O)CSc3nnc(-c4ccc5nc(-c6ccccc6)[nH]c5c4)o3)cc2)cc(OC)c1OC,102%
17,CC(=O)c1ccc(NC(=O)COc2ccc(C3SCC(=O)N3c3ccc(Br)cc3)cc2)cc1 (centres undefined),102%
18,COc1ccc(Cn2cc3c(c2-c2ccccc2)CCCc2cnoc2-3)cc1,80.7%
19,O=C(CSc1ccc(-c2nc3ccccc3[nH]2)cn1)N1CCN(c2ccccc2F)CC1,107%
